The source of these data is the supplement of paper PMC8975748.

The structures appear in SMILES notation. Counter-ions that a name gives are not always drawn.

The subject of the test is Saccharomyces cerevisiae BY4741 SeMeCo community. Put plainly: z-score of subpopulation abundance vs DMSO median, subpopulation auxotrophic for HLU; higher = larger share of this subpopulation than in DMSO controls. As to conditions: 10 µM; 24 h; SM minimal medium; subpopulation (auxotrophy): HLU. As to the method: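 Fluorescent four-plasmid SeMeCo (self-establishing metabolically cooperating S. cerevisiae BY4741 community; plasmids pH-mRuby2, pL-mWasabi, pU-eCFP, pM-TagRFP657) was grown 24 h in minimal SM medium with each Selleck FDA-approved drug at 10 µM in 384-well plates. Cells were fixed and imaged by high-content confocal microscopy. For each auxotrophic subpopulation (and the prototroph), a z-score gives the deviation from the DMSO vehicle-control population median.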
On to `C[C@H]1O[C@H](O[C@H]2[C@H](O)[C@@H](O)[C@@H](O)[C@H](O)[C@@H]2O)[C@@H](N)C[C@@H]1NC(=N)C(=O)O` [Kasugamycin hydrochloride], for which the “z-score of subpopulation abundance” value worked out at 0.46.

`CCOC(=O)Nc1ccc(NCc2ccc(F)cc2)cc1N` [Retigabine]: the “z-score of subpopulation abundance” value was 0.77. Under `O=C(O[C@H]1C[C@H]2CC[C@@H](C1)[N+]21CCCC1)C(O)(c1ccccc1)c1ccccc1` [Trospium chloride] stands -0.58; under `CN1c2ccccc2C(NCCCCCCC(=O)O)c2ccc(Cl)cc2S1(=O)=O` (centres undefined) [Tianeptine sodium], -0.23. For the compound `CNC1CC(N)C(O)C(OC2OC(CO)C(O)C3OC4(OC(C(N)CO)C(O)C(O)C4O)OC23)C1O` (centres undefined) [Hygromycin B], the “z-score of subpopulation abundance” value was -0.44.

As to `O=c1[nH]c2ccccc2n1CCCN1CCC(n2c(=O)[nH]c3cc(Cl)ccc32)CC1` [Domperidone], the “z-score of subpopulation abundance” value was determined as 1.05. Turning to `CN(C)[C@@H]1C(=O)C(C(N)=O)=C(O)[C@@]2(O)C(=O)C3=C(O)c4c(O)cccc4[C@@](C)(O)[C@H]3[C@H](O)[C@@H]12` [Oxytetracycline (Terramycin)], the “z-score of subpopulation abundance” value came out at 0.16. Take `C[C@@H]1CC[C@H]2[C@@H](C)C(=O)O[C@@H]3O[C@@]4(C)CC[C@@H]1[C@]32OO4` [Artemisinin]: the “z-score of subpopulation abundance” value was -0.05.

Consider `C=C[C@H]1CN2CC[C@H]1C[C@H]2[C@H](O)c1ccnc2ccccc12` [Cinchonidine], for which the “z-score of subpopulation abundance” value was -0.48.

For `O=[N+]([O-])C(Br)(CO)CO` [Bronopol], the “z-score of subpopulation abundance” value was 0.49. As for `CCN(C)C(=O)Oc1cccc([C@H](C)N(C)C)c1` [Rivastigmine Tartrate], the “z-score of subpopulation abundance” value was -0.41. Regarding `CN1[C@@H]2CC[C@H]1C[C@@H](OC(=O)C(CO)c1ccccc1)C2` (some centres undefined) [Atropine sulfate monohydrate], the “z-score of subpopulation abundance” value is -0.61. Regarding `Cc1cc(O)ccc1Cl` [Chlorocresol], the “z-score of subpopulation abundance” value is -0.87. In the case of `CC(=O)O[C@H]1C[C@@H]2CC[C@@H]3[C@H](CC[C@@]4(C)[C@H]3C[C@H]([N+]3(C)CCCCC3)[C@@H]4OC(C)=O)[C@@]2(C)C[C@@H]1[N+]1(C)CCCCC1` [Pancuronium dibromide], the “z-score of subpopulation abundance” value is -0.5. Turning to `NCCc1c[nH]c2ccc(O)cc12` [Serotonin HCl], the “z-score of subpopulation abundance” value was -0.94. As for `CC(C)(O)C(Cl)(Cl)Cl` [Chlorobutanol], the “z-score of subpopulation abundance” value is 0.97.

With `CN[C@@H]1[C@@H](O)[C@@H](O[C@@H]2[C@@H](O)[C@H](O[C@H]3O[C@H]([C@@H](C)O)[C@@H](O)[C@H](O)[C@H]3N)[C@@H](N)C[C@H]2N)OC[C@]1(C)O` [Geneticin (G418 Sulfate)], the “z-score of subpopulation abundance” value is 0.77. Under `CCCN1C[C@H](CSC)C[C@@H]2c3cccc4[nH]cc(c34)C[C@H]21` [Pergolide Mesylate] stands -0.75; under `CC(C)N(CCC(C(N)=O)(c1ccccc1)c1ccccn1)C(C)C` (centres undefined) [Disopyramide], 1.07. Under `COc1ccc2c(c1)[C@]13CCCC[C@@H]1[C@H](C2)N(C)CC3` [Dextromethorphan hydrobromide hydrate] stands -0.08.

Turning to `COc1ccc(C(CN(C)C)C2(O)CCCCC2)cc1` (centres undefined) [Venlafaxine], the “z-score of subpopulation abundance” value is -0.41.

`C=CC[C@]1(O)CC[C@H]2[C@@H]3CCC4=CC(=O)CCC4=C3C=C[C@@]21C` [Altrenogest]: the “z-score of subpopulation abundance” value amounted to 0.03. As to `Cc1cc(C(C#N)c2ccc(Cl)cc2)c(Cl)cc1NC(=O)c1cc(I)cc(I)c1O` (centres undefined) [Closantel], the “z-score of subpopulation abundance” value amounted to 0.79. As for `CN[C@@H]1[C@@H](O)[C@@H](O[C@@H]2[C@@H](O)[C@H](O[C@H]3O[C@H](CN)CC[C@H]3N)[C@@H](N)C[C@H]2N)OC[C@]1(C)O.CN[C@@H]1[C@@H](O)[C@@H](O[C@@H]2[C@@H](O)[C@H](O[C@H]3O[C@H]([C@@H](C)N)CC[C@H]3N)[C@@H](N)C[C@H]2N)OC[C@]1(C)O.CN[C@@H]1[C@@H](O)[C@@H](O[C@@H]2[C@@H](O)[C@H](O[C@H]3O[C@H]([C@@H](C)NC)CC[C@H]3N)[C@@H](N)C[C@H]2N)OC[C@]1(C)O` [Gentamicin Sulfate], the “z-score of subpopulation abundance” value is -0.42. For `CC[C@@]1(O)C(=O)OCc2c1cc1n(c2=O)Cc2cc3ccccc3nc2-1` [Camptothecin] the value was -0.42; for `N[C@@H]1C[C@H]1c1ccccc1` [Tranylcypromine (2-PCPA) HCl], 0.05; for `CCN1CC2(OC(=O)c3ccccc3NC(C)=O)CCC(OC)C34C1C(CC23)C1(O)CC(OC)C2CC4C1(O)C2OC` (centres undefined) [Lappaconitine], -0.47. Turning to `C=CCN1C[C@H](C(=O)N(CCCN(C)C)C(=O)NCC)C[C@@H]2c3cccc4[nH]cc(c34)C[C@H]21` [Cabergoline], the “z-score of subpopulation abundance” value is -0.08.

With `CC[C@H]1[C@@H]2C[C@H]3[C@@H]4N(C)c5ccccc5[C@]45C[C@@H]([C@@H]2[C@H]5O)N3[C@@H]1O` [Ajmaline], the “z-score of subpopulation abundance” value was -0.63. Turning to `CN1[C@@H]2C[C@@H](OC(=O)[C@H](CO)c3ccccc3)C[C@H]1[C@@H]1O[C@@H]12` [Scopolamine HBr], the “z-score of subpopulation abundance” value was -1.08.

As for `C[N+](C)(C)CCCCCCCCCC[N+](C)(C)C` [Decamethonium Bromide], the “z-score of subpopulation abundance” value turned out to be 0.

`CC[N+](C)(CC)CCOC(=O)C(O)(c1ccccc1)c1ccccc1` [Methylbenactyzine Bromide]: the “z-score of subpopulation abundance” value is -0.28. With `CCC1=C[C@H]2CN3CCc4c([nH]c5ccccc45)[C@](C(=O)OC)(C2)[C@H]13` [Catharanthine], the “z-score of subpopulation abundance” value was -0.62.

Regarding `COc1ccc2c3c([nH]c2c1)C(C)=NCC3` [Harmaline], the “z-score of subpopulation abundance” value is -4.09.
